Laboratory results taken from PubChem BioAssay (EPA / NIEHS).
Active and inactive are the calls of the source. Rule for the calls: active = hit-call score of the fitted dose curve at least 0.9, where 1 is the maximum; inactive = score below 0.9.

read-out: 3-Hydroxy-3-Methylglutaryl-CoA Synthase 2 (HMGCS2), HMGCS2 (gene 3158); experiment: LTEA_HepaRG_HMGCS2: Life Technologies and Expression Analysis (LTEA) Assay for 3-Hydroxy-3-Methylglutaryl-CoA Synthase 2 (HMGCS2) using HepaRG (AID 2283504); details: mRNA level, 48 h; actives raise or lower the signal
Outline: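 qRT-PCR read-out of HMGCS2 transcript, normalised to three housekeeping genes, in HepaRG cells after 48 h chemical exposure. Eight-point curves from 100 uM, half-log dilutions, 0.5% DMSO vehicle; gain or loss fitted relative to DMSO baseline.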

Structure (SMILES) | outcome | AC50
c1ccc2n[nH]nc2c1 | inactive | 
Cc1oc2c(NC(=O)c3c(Cl)cccc3Cl)cccc2c1C(C)(C)O |  | 52.8 µM (active)
Cc1cc(F)ccc1-c1cc(N2CC[C@@H](O)[C@H]2CO)ncc1N(C)C(=O)C(C)(C)c1cc(C(F)(F)F)cc(C(F)(F)F)c1 |  | 19.7 µM (active)
CC(C)(c1cc(Br)c(O)c(Br)c1)c1cc(Br)c(O)c(Br)c1 |  | 89.2 µM (active)
CN1C(=O)N(c2ccccc2Br)Cc2cnc(Nc3ccc4c(c3)OCC(CO)O4)nc21 (stereo unspecified) |  | 75.4 µM (active)
CCOC(=O)O[C@H](C)OC(=O)c1ccc2c(c1)cc(C(=O)NC1CCN(C(C)C)CC1)n2Cc1cc(-c2ccc(Cl)s2)on1 | inactive | 
CCCCCCCCOC(=O)c1cc(O)c(O)c(O)c1 | inactive | 
CN(C)c1ccc(C(=C2C=CC(=[N+](C)C)C=C2)c2ccc(N(C)C)cc2)cc1 |  | 3.66 µM (active)
COc1ccc2cc(S(=O)(=O)N[C@H](CC(=O)N[C@H](Cc3ccc(CN4[C@H](C)CCC[C@@H]4C)cc3)C(=O)N(C)C(C)C)c3ccc4c(c3)OCO4)ccc2c1 | inactive | 
CCN(Cc1cccc(S(=O)(=O)O)c1)c1ccc(C(=C2C=CC(=[N+](CC)Cc3cccc(S(=O)(=O)O)c3)C=C2)c2ccccc2S(=O)(=O)[O-])cc1 | inactive | 
Oc1ccc2ccccc2c1 | inactive | 
Clc1cc(Cl)c2c(c1)N=C1CCCCCN1C2 | inactive | 
CC(C)(O)c1ccc(CNC(=O)c2cccnc2Oc2ccc3nonc3c2)cc1 | inactive | 
O=C(O)Cn1c(=O)n(Cc2ccc(Br)cc2F)c(=O)c2ccc(Cl)cc21 | inactive | 
CC/C(=C(/CC)c1ccc(O)cc1)c1ccc(O)cc1 | inactive | 
COc1cc(C(=O)NC2CCN(C)CC2)ccc1Nc1ncc2c(n1)N(C1CCCC1)CC(F)(F)C(=O)N2C |  | 10.5 µM (active)
CCN(CC)C(=O)c1cc(S(=O)(=O)Cc2ccccc2)c(N2CCC(c3ccccc3)CC2)cc1N(CC)CCN(C)C |  | 35.5 µM (active)
CC[C@@H]1C[C@H](N(Cc2cc(C(F)(F)F)cc(C(F)(F)F)c2)C(C)=O)c2cc(C(F)(F)F)ccc2N1C(=O)OC(C)C | inactive | 
c1ccc2ccccc2c1 | inactive | 

Structure (SMILES) | outcome | AC50
CCCCCCCCCCCO | inactive | 
Cc1ccc(C(C)C)cc1 | inactive | 
OC12N=C(c3ccccc3)SC1Cc1cc(Cl)ccc12 (stereo unspecified) |  | 20 µM (active)
CN(C)C(=O)C1(N2CCCCC2)CCN(CC[C@@]2(c3ccc(Cl)c(Cl)c3)CN(C(=O)c3ccccc3)CCO2)CC1 |  | 68.6 µM (active)
O=CCCCC=O | inactive | 
NCc1cccc(C2CCN(C(=O)c3ccc(C#Cc4ccccc4F)o3)CC2)c1 |  | 93.8 µM (active)
COc1cccc([C@H](O)C2CCN(CCc3ccc(F)cc3)CC2)c1OC | inactive | 
CC(C)(C)c1csc(-c2cc3cc(OCc4ccccc4CC(=O)O)ccc3o2)n1 |  | 31.6 µM (active)
O=c1[nH]sc2ccccc12 | inactive | 
O=c1c(-c2ccc(O)cc2)coc2cc(O)cc(O)c12 | inactive | 
CCCCCCCC[Si](OCC)(OCC)OCC | inactive | 
CCCCOC(=O)CC(CC(=O)OCCCC)(OC(C)=O)C(=O)OCCCC | inactive | 
CCCCCCCCN(C)CCCCCCCC | inactive | 
CC[C@H](NC(=O)c1cc(F)ccc1NS(=O)(=O)c1cccc2cccnc12)c1ccccc1 |  | 37.6 µM (active)
CCCCCCCCCCCC[N+](C)(C)C |  | 95.9 µM (active)
O=C1CCC(C2CCCCC2)CC1 | inactive | 
O=C1c2ccccc2C(=O)N1CCc1noc(-c2ccc(CN3CCCCCC3)s2)n1 | inactive | 
CC1=CC(=O)/C(=C(/C)O)C(=O)O1 | inactive | 
CCO[Si](CCCNC(N)=O)(OCC)OCC | inactive | 

read-out: HGF (gene 3082); experiment: LTEA_HepaRG_HGF: Life Technologies and Expression Analysis (LTEA) Assay for Hepatocyte Growth Facto (HGF) using HepaRG (AID 2283505); details: mRNA level, 48 h; actives raise or lower the signal
Outline: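 HepaRG, 48 h dosing, 8-pt half-log series from 100 uM in 0.5% DMSO, duplicates. Readout: TaqMan qRT-PCR of HGF mRNA, housekeeping-normalized; bidirectional curve fit vs DMSO baseline.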

Structure (SMILES) | outcome | AC50
c1ccc2n[nH]nc2c1 | inactive | 
Cc1oc2c(NC(=O)c3c(Cl)cccc3Cl)cccc2c1C(C)(C)O |  | 85.7 µM (active)
Cc1cc(F)ccc1-c1cc(N2CC[C@@H](O)[C@H]2CO)ncc1N(C)C(=O)C(C)(C)c1cc(C(F)(F)F)cc(C(F)(F)F)c1 | inactive | 
CC(C)(c1cc(Br)c(O)c(Br)c1)c1cc(Br)c(O)c(Br)c1 | inactive | 
CN1C(=O)N(c2ccccc2Br)Cc2cnc(Nc3ccc4c(c3)OCC(CO)O4)nc21 (stereo unspecified) | inactive | 
CCOC(=O)O[C@H](C)OC(=O)c1ccc2c(c1)cc(C(=O)NC1CCN(C(C)C)CC1)n2Cc1cc(-c2ccc(Cl)s2)on1 | inactive | 
CCCCCCCCOC(=O)c1cc(O)c(O)c(O)c1 | inactive | 
CN(C)c1ccc(C(=C2C=CC(=[N+](C)C)C=C2)c2ccc(N(C)C)cc2)cc1 | inactive | 
COc1ccc2cc(S(=O)(=O)N[C@H](CC(=O)N[C@H](Cc3ccc(CN4[C@H](C)CCC[C@@H]4C)cc3)C(=O)N(C)C(C)C)c3ccc4c(c3)OCO4)ccc2c1 |  | 19.9 µM (active)
CCN(Cc1cccc(S(=O)(=O)O)c1)c1ccc(C(=C2C=CC(=[N+](CC)Cc3cccc(S(=O)(=O)O)c3)C=C2)c2ccccc2S(=O)(=O)[O-])cc1 | inactive | 
Oc1ccc2ccccc2c1 | inactive | 
Clc1cc(Cl)c2c(c1)N=C1CCCCCN1C2 | inactive | 
CC(C)(O)c1ccc(CNC(=O)c2cccnc2Oc2ccc3nonc3c2)cc1 | inactive | 
O=C(O)Cn1c(=O)n(Cc2ccc(Br)cc2F)c(=O)c2ccc(Cl)cc21 | inactive | 
CC/C(=C(/CC)c1ccc(O)cc1)c1ccc(O)cc1 |  | 23.6 µM (active)
COc1cc(C(=O)NC2CCN(C)CC2)ccc1Nc1ncc2c(n1)N(C1CCCC1)CC(F)(F)C(=O)N2C | inactive | 
CCN(CC)C(=O)c1cc(S(=O)(=O)Cc2ccccc2)c(N2CCC(c3ccccc3)CC2)cc1N(CC)CCN(C)C | inactive | 
CC[C@@H]1C[C@H](N(Cc2cc(C(F)(F)F)cc(C(F)(F)F)c2)C(C)=O)c2cc(C(F)(F)F)ccc2N1C(=O)OC(C)C | inactive | 
c1ccc2ccccc2c1 | inactive | 

Structure (SMILES) | outcome | AC50
CCCCCCCCCCCO | inactive | 
Cc1ccc(C(C)C)cc1 | inactive | 
OC12N=C(c3ccccc3)SC1Cc1cc(Cl)ccc12 (stereo unspecified) | inactive | 
CN(C)C(=O)C1(N2CCCCC2)CCN(CC[C@@]2(c3ccc(Cl)c(Cl)c3)CN(C(=O)c3ccccc3)CCO2)CC1 | inactive | 
O=CCCCC=O | inactive | 
NCc1cccc(C2CCN(C(=O)c3ccc(C#Cc4ccccc4F)o3)CC2)c1 |  | 79.5 µM (active)
COc1cccc([C@H](O)C2CCN(CCc3ccc(F)cc3)CC2)c1OC | inactive | 
CC(C)(C)c1csc(-c2cc3cc(OCc4ccccc4CC(=O)O)ccc3o2)n1 | inactive | 
O=c1[nH]sc2ccccc12 | inactive | 
O=c1c(-c2ccc(O)cc2)coc2cc(O)cc(O)c12 | inactive | 
CCCCCCCC[Si](OCC)(OCC)OCC | inactive | 
CCCCOC(=O)CC(CC(=O)OCCCC)(OC(C)=O)C(=O)OCCCC | inactive | 
CCCCCCCCN(C)CCCCCCCC | inactive | 
CC[C@H](NC(=O)c1cc(F)ccc1NS(=O)(=O)c1cccc2cccnc12)c1ccccc1 | inactive | 
CCCCCCCCCCCC[N+](C)(C)C |  | 90.1 µM (active)
O=C1CCC(C2CCCCC2)CC1 | inactive | 
O=C1c2ccccc2C(=O)N1CCc1noc(-c2ccc(CN3CCCCCC3)s2)n1 | inactive | 
CC1=CC(=O)/C(=C(/C)O)C(=O)O1 | inactive | 
CCO[Si](CCCNC(N)=O)(OCC)OCC | inactive | 
